Inhibition data for 85 compounds are collected here from PubChem BioAssay AID588832 (Broad Institute, 2011).

The structures appear in SMILES notation. The campaign covered roughly 8,000 compounds. Fewer than 10 were called active. The rule behind the calls is not given here. These entries were drawn from the full list.

The term inhibition denotes the change of the read-out against control, counted positive when it falls.

In this test the test system is hedgehog, isoform A (Drosophila melanogaster). As to the kind of experiment: Drosophila hedgehog isoform A inhibitors, primary screen, biochemical, plate reader, single concentration (AID 588832).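 Note: 0% = neutral control wells and 100% = positive control wells.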 Particulars: Biochemical plate reader assay, at 30.3 µM, stronger effect = higher value.
In the case of `Cc1c(S(=O)(=O)Nc2cc(Cl)ccc2Cl)c(=O)n(C)c(=O)n1C`, the inhibition is 5.23% (inactive).

For `O=C(O)C(c1ccccc1)c1ccccc1`, the inhibition was 8.45% (inactive). As for `COc1cccc(CNC(=O)COc2cc3c(c4oc(=O)cc(C)c24)CCC(C)(C)O3)c1`, the figure is -8.44% (inactive). As for `CCOC(=O)c1c(C)c(-c2ccccc2)n(CC(=O)N2CCCC2)c1C`, the figure is 0.909% (inactive). On to `COc1ccc(Nc2nc(N)nc(CN3CCc4ccccc4C3)n2)cc1`, for which the inhibition is 5% (inactive). As for `CC(=O)Oc1cc(O)c2c(=O)c(OC(C)=O)c(-c3ccc(OC(C)=O)c(OC(C)=O)c3)oc2c1`, the figure is 19.3% (inactive); as for `O=C(C1COc2ccccc2O1)N1CCn2c(nc3ccccc32)C1` (stereo not given), 4.17% (inactive).

Turning to `COc1ccc(-c2nc(CS(=O)CC(=O)NCCC3=CCCCC3)c(C)o2)cc1` (stereo not given), the inhibition is 7.69% (inactive). In the case of `CC(=O)Oc1cc2cccc(OC(C)=O)c(=O)c2c(OC(C)=O)c1OC(C)=O`, the inhibition was 57.6% (active).

As for `Cn1c(=O)c2c(SC3CCCC3)nc(C3CC3)nc2n(C)c1=O`, the inhibition is 9.74% (inactive).

As to `CCOC(=O)N1CCC(N2Cc3cccc(C(=O)N4CCN(C5CCCCC5)CC4)c3C2=O)CC1`, the inhibition was 5.77% (inactive). Consider `Cc1noc(C)c1S(=O)(=O)N1CCN(C(c2ccccc2)c2ccc(Cl)cc2)CC1` (stereo not given), for which the inhibition was 8.33% (inactive).

With `Cc1ccc(C(=O)NCCSc2c(C)[nH]c3ccccc23)cc1[N+](=O)[O-]`, the inhibition is 3.51% (inactive).

For the compound `COc1ccccc1C(=O)OCn1nnc2ccccc2c1=O`, the inhibition is -5% (inactive). As for `Cc1cccc(N2CCN(C(=O)CCC(=O)N3CC(C)Oc4ccc(C)cc43)CC2C)c1` (stereo not given), the figure is 5.06% (inactive); as for `NC(=O)c1cccc2c1C(=O)N(C1CCCCC1)C2`, 6.78% (inactive). For `Cn1cccc1Cc1nnc(SCC(=O)Nc2ccc(F)cc2)n1CCc1ccccc1` the value was 17.4% (inactive); for `CCCCOC(=O)c1cc(=O)[nH]c(=O)[nH]1`, 5.12% (inactive). As for `CC1CCCN(S(=O)(=O)c2ccc3c(c2)C(C)(C)C(=O)N3C)C1` (stereo not given), the figure is 20% (inactive). Regarding `CCC(NS(=O)(=O)c1ccc(C)cc1)C(=O)N1CCN(c2ccccn2)CC1` (stereo not given), the inhibition is 20.8% (inactive). Consider `CC1Cc2ccccc2N1C(=O)c1cnc2sccn2c1=O` (stereo not given), for which the inhibition was -0.943% (inactive). As for `O=c1cc(-c2ccc(O)cc2)oc2c(-c3c(O)cc(O)c4c(=O)cc(-c5ccc(O)cc5)oc34)c(O)cc(O)c12`, the figure is 3.51% (inactive). As for `CC(CCc1ccccc1)NC(=O)C1CCN(C(=O)c2sccc2-n2cccc2)CC1` (stereo not given), the figure is 3.57% (inactive); as for `CCOCCn1c(SCc2ccc(F)cc2)nc2c1c(=O)[nH]c(=O)n2C`, -3.67% (inactive); as for `COc1ccc(N2CCN(C(=O)c3ccc(CS(=O)(=O)c4ccccc4C)o3)CC2)cc1`, 7.34% (inactive). Take `CC(=O)c1ccc(N2CCN(C(=O)c3ccc(NC4=NC5CS(=O)(=O)CC5S4)cc3)CC2)cc1` (stereo not given): the inhibition was 3.39% (inactive). `COc1cccc(C2c3[nH]c4ccccc4c3C[C@H]3C(=O)N(c4ccccc4C(=O)N4CCCC4C(=O)O)C(=O)N23)c1` (stereo not given in full): the inhibition was -3.51% (inactive). For `COc1ccc(-c2cn3c(C)c(C(=O)Nc4ccncc4)sc3n2)cc1` the value was 9.74% (inactive). On to `COc1ccc2[nH]c3c(c2c1)CCN1C(=O)N([C@@H](C)C(=O)NCc2ccc(C)cc2)C(=O)[C@]31C`, for which the inhibition is 0% (inactive).

For the compound `CCOC(=O)N1CCc2c(sc(NC(=O)c3ccc(S(=O)(=O)N4CCCC4)cc3)c2C#N)C1`, the inhibition is 0% (inactive). Consider `Cc1ccc(S(=O)(=O)NCc2ccc3[nH]c(C)cc3c2)cc1`, for which the inhibition was 3.57% (inactive). As for `CCOc1ccc(C(=O)c2cnc3ccccc3c2N2CCN(CC)CC2)cc1`, the figure is 20% (inactive); as for `Cc1ccc2c(c1)N(C(=O)CCC(=O)NCCCN1CCN(C)CC1)CCO2`, 5.23% (inactive). As for `C/C=C(/C)C(=O)OC1c2c(ccc3ccc(=O)oc23)OC(C)(C)C1OC(=O)/C(C)=C\C` (stereo not given), the figure is 5.23% (inactive); as for `COC(=O)CN1C(=O)COc2ccc(Cl)cc21`, 16.7% (inactive); as for `CC(C)OC(=O)c1nnc(Cc2ccc(Cl)cc2)o1`, 20% (inactive). As for `Cc1csc2ncc(C(=O)NC(C)c3ccccc3)c(=O)n12` (stereo not given), the figure is 7.24% (inactive). For the compound `Cc1ccc(-c2nc3cccnc3s2)cc1NS(=O)(=O)c1ccc2c(c1)CCCC2`, the inhibition was 6.78% (inactive). Consider `c1ccc(Nc2nc3ccccc3n3nnnc23)cc1`, for which the inhibition was 1.79% (inactive). Consider `CC(C)(O)CCCC(C)(O)c1ccc(C(=O)O)cc1O` (stereo not given), for which the inhibition was 6.9% (inactive). For `Cn1c(Cn2c(=O)sc3ccccc32)nnc1SCC(=O)Nc1cccc(Cl)c1` the value was 11.1% (inactive); for `COC(=O)C1(Cc2ccc(O)c(CC3OC3(C)C)c2)OC(=O)C(O)=C1c1ccc(O)cc1` (stereo not given), 6.79% (inactive); for `Cc1cc(C)cc(N2CC(c3nc4ccccc4n3C)CC2=O)c1` (stereo not given), 5.06% (inactive). For `COc1c(O)c(O)c2oc(-c3ccccc3)cc(=O)c2c1OC`, the inhibition is 6.79% (inactive).

In the case of `CCOc1ccc(C2CC(c3cccc(OC)c3)n3nc(N)nc3N2)cc1` (stereo not given), the inhibition was 15% (inactive). Take `CC(=O)O[C@H]1C(=O)[C@@]2(C)C([C@H](OC(=O)c3ccccc3)[C@]3(O)C[C@H](OC(=O)[C@H](O)[C@@H](NC(=O)c4ccccc4)c4ccccc4)C(C)=C1C3(C)C)[C@]1(OC(C)=O)CO[C@@H]1C[C@H]2O` (stereo not given in full): the inhibition is 5.12% (inactive).

With `Cc1ccc2c(c1)N(CC(=O)NC1CCCC1)C(=O)c1cccnc1O2`, the inhibition is 16.7% (inactive). For the compound `O=C(Cn1cnc2c(nnn2Cc2ccccc2)c1=O)NCc1ccco1`, the inhibition is 2.73% (inactive).

For the compound `Cc1ccc(NC(=O)C2CCCN(S(=O)(=O)c3ccc4[nH]c(=O)ccc4c3)C2)cc1C` (stereo not given), the inhibition was 0% (inactive). On to `Cc1ccc(C)c(NC(=O)CSc2nc3ccccc3nc2N2CCOCC2)c1`, for which the inhibition was 9.55% (inactive). For `COc1ccc(NC(=O)NCCCN2CCN(c3cc(C)ccc3C)CC2)cc1` the value was 3.64% (inactive).

With `CCOC(=O)N1CCN(C(=O)c2ccc3c(c2)N(Cc2ccc(F)cc2)CCS3)CC1`, the inhibition is 3.51% (inactive).

For `CCOc1ccc(-n2c(SCC(=O)N3CCc4ccccc43)nnc2-c2c[nH]c3ccccc23)cc1`, the inhibition was 13.3% (inactive). `C=CC[C@]12C[C@@H](OC)C(=O)C=C1O[C@@H](c1ccc(OC)c(OC)c1)[C@H]2C`: the inhibition was 8.62% (inactive). As for `Clc1ccccc1C1CC(c2ccccc2)Nc2ncnn21` (stereo not given), the inhibition was 8.33% (inactive). In the case of `COc1ccc(-c2nc(C(=O)NCCCN3CCOCC3)cc3c2[nH]c2ccccc23)cc1OC`, the inhibition is 1.72% (inactive). For `COC(=O)C1=C(C)n2cnnc2NC1c1ccc(Cl)cc1` (stereo not given), the inhibition was 15% (inactive). As for `Cc1ccc(NC(=S)NCc2ccc3[nH]c4c(c3c2)CCCC4)cc1`, the figure is 4.39% (inactive). `COc1ccccc1NS(=O)(=O)c1cc2c(cc1C)NC(=O)CO2`: the inhibition was 9.62% (inactive). As for `COCCn1c(SCC(=O)N2CCCc3ccccc32)nc2c(c1=O)SC(C)C2` (stereo not given), the figure is 5.36% (inactive). As to `C=C1CCCC2OC(CC3=CC4/C(C)=C/CC(C)CC(/C=C(\C)C(O)C5CC(O)C(O)C(CCC(O)/C=C/C(C)=C/CCC6=NCCC(C3)C64C)O5)OC(=O)CC3OC(C(O)C1)C(O)C3O)CC(O)C2O` (stereo not given), the inhibition is 5.17% (inactive). As to `Cc1cc2c(cc1S(=O)(=O)N1CCCCC1)OCC(=O)N2`, the inhibition was 10.9% (inactive). As for `CCOc1ccc(NC(c2ccccn2)c2oc(CO)cc(=O)c2O)cc1` (stereo not given), the figure is 1.85% (inactive). As for `CCOC(=O)c1ccc(NC(=O)COc2cc(=O)n(CC)c3ccccc23)cc1`, the figure is 4.17% (inactive). In the case of `Cc1ccc(-c2nc(CS(=O)CC(=O)NCCCN3CC(C)CC(C)C3)c(C)o2)cc1` (stereo not given), the inhibition was 3.85% (inactive). As for `Cc1oc(-c2ccc(Cl)cc2)nc1CS(=O)CC(=O)NCc1cccs1` (stereo not given), the figure is 5.23% (inactive). Consider `O=C(CCC(=O)N1CCOc2ccccc21)Nc1ccccc1Br`, for which the inhibition was 6.78% (inactive). As for `COc1ccc(NC(=O)c2cc(CC(C)C)on2)cc1OC`, the figure is 8.45% (inactive). For the compound `Cn1c(=O)c2c(SCc3ccccn3)nc(CC(C)(C)C)nc2n(C)c1=O`, the inhibition is 4.58% (inactive). For `Cc1ccc(C)c(N2CCN(C(=O)c3cc(S(=O)(=O)N4CCOCC4)cn3C)CC2)c1` the value was 8.45% (inactive); for `COC(=O)c1ccccc1NC(=O)C1CCCN(c2nnc(-n3cccc3)s2)C1` (stereo not given), 0.909% (inactive); for `O=C(Cc1cc(=O)[nH]c(=O)[nH]1)NCCN1CCOCC1`, 9.62% (inactive). Regarding `CC1CCCN(C(c2ccccc2)c2sc3ncnn3c2O)C1` (stereo not given), the inhibition is 5.06% (inactive).

Turning to `Cc1cccc(C(=O)N2CCN(Cc3ccc4c(c3)OCO4)CC2)c1`, the inhibition is 5.77% (inactive). As to `Cc1cc(NS(=O)(=O)c2ccc(NC(=O)c3cnc4scc(C)n4c3=O)cc2)nc(C)n1`, the inhibition is 6.2% (inactive). Consider `Cc1cc(Cl)cc2sc(NC(=O)c3ccco3)nc12`, for which the inhibition is 3.57% (inactive). For `CC(C)(C)C(=O)NCCc1nc2ccccc2n1CC(=O)c1ccc(Cl)cc1` the value was 0% (inactive); for `O=C(Cn1ncc2c1-c1ccccc1OC2)Nc1ccc(S(=O)(=O)N2CCCCC2)cc1`, 6.96% (inactive); for `O=C(Nc1ccccc1Cl)c1ccc2c(c1)N(Cc1ccc(F)cc1)C(=O)CS2=O` (stereo not given), 15% (inactive). As for `CCOc1ccc(C2C(C(=O)Nc3ccc(F)cc3)=C(C)Nc3nc(CCCO)nn32)cc1` (stereo not given), the figure is 10% (inactive). On to `COc1ccc(N(C(=O)c2ccncc2)S(=O)(=O)c2ccc(OC)c(OC)c2)cc1`, for which the inhibition was 11.1% (inactive). With `C/C=C/c1cc(OC)c2c(c1)[C@H](C)[C@@H](c1ccc(O)c(OC)c1)O2`, the inhibition was 0% (inactive). Consider `COc1ccccc1C1C(C(N)=O)=C(C)Nc2nc(-c3ccc(Cl)cc3)nn21` (stereo not given), for which the inhibition was 19.2% (inactive). As for `CN(C)C(=O)c1nnc(Cc2ccc(Cl)cc2)o1`, the inhibition is 12.9% (inactive). Consider `CC(=O)c1ccc(NC(=O)C2CCCN2S(=O)(=O)c2ccc(C)cc2)cc1` (stereo not given), for which the inhibition is 15.4% (inactive).
